Many of the other results were omitted from the sample, so hits are more common in it than they were.
TDP1 cell CPT: DT40-hTDP1 cell growth loss with CPT; chicken DT40 Tdp1-/-;hTDP1 cells + 20 nM CPT, ATP luminescence, 48 h; Potency, µM (doses to about 46.2 µM), inactives show top-dose activity change, negative = growth inhibition, most hits filed as inhibitors; 420,000 tested, 12% active; AID 686979; note: potency is the fitted concentration of half-maximal effect; nearly all actives have a fitted effect of over 55% in size
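Chicken DT40 Tdp1-/- cells stably complemented with human TDP1 were seeded at 400 cells/well in medium containing 20 nM camptothecin, exposed to pin-transferred compounds, and grown at 37 °C for at least 48 hr. Viability was read as ATP luminescence.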
HT1080 IDH1KD tx: kills HT-1080 cells with IDH1 knockdown; HT-1080 IDH1 knockdown viability, ATP luminescence, 48 h; Potency, µM (doses to about 46.1 µM), without a hit: top-dose activity, negative = toxicity, most hits filed as cytotoxic; 360,000 tested, 2% active;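 note: potency is the fitted concentration of half-maximal effect; 0% = DMSO wells and -100% = cell-free medium wells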
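Viability of IDH1-knockdown HT-1080 fibrosarcoma cells was assessed by CellTiter-Glo after 48 h at 37 °C with titrated compound; concentration-effect curves were classified by fit quality and response size.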
TDP1 cell noCPT: qHTS for Inhibitors of human tyrosyl-DNA phosphodiesterase 1 (TDP1): qHTS in cells in absence of CPT; DT40 Tdp1-/- hTDP1 cells, no CPT, ATP luminescence, 48 h; Potency, µM (highest dose often 46.2 µM), without a hit: at the highest dose activity change, negative = growth inhibition, most hits filed as inhibitors; 420,000 tested, 15% active; note: potency is the fitted concentration of half-maximal effect; nearly all actives have a fitted effect of over 55% in size
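Compound effects on proliferation are scored in DT40 Tdp1-/-;hTDP1 cells in the absence of CPT. ATP levels (CellTiter-Glo luminescence) are recorded after a ≥48 hr, 37 °C incubation.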
IL1B secr inh: blocks inflammasome-driven IL-1 beta release; THP-1 LPS/ATP IL-1B secretion, AlphaLISA, 16 h; stronger effect = lower value; activity change, % at 57.5 µM; 360,000 tested, 4.7% active; in the data active = activity change below about -50%; inconclusive = mostly about -30% to -49%
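Secreted IL-1B measured by AlphaLISA bead assay after 16 h compound exposure of THP-1 cells; compounds (final up to 57.5 uM) added 1 h before LPS (250 ng/mL) and ATP (1.25 mM) stimulation; lower signal means less secretion.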
12-LOX inh: blocks human arachidonate 12S-lipoxygenase; Potency, µM (top dose mostly 108 µM), inactives show top-dose activity change, negative = inhibition, usual class: inhibitors; purified 12hLO, xylenol orange hydroperoxide absorbance; P18054; 580,000 tested, 1.1% active; note: potency is the fitted concentration of half-maximal effect
Target sequence (P18054 whole entry, looked up): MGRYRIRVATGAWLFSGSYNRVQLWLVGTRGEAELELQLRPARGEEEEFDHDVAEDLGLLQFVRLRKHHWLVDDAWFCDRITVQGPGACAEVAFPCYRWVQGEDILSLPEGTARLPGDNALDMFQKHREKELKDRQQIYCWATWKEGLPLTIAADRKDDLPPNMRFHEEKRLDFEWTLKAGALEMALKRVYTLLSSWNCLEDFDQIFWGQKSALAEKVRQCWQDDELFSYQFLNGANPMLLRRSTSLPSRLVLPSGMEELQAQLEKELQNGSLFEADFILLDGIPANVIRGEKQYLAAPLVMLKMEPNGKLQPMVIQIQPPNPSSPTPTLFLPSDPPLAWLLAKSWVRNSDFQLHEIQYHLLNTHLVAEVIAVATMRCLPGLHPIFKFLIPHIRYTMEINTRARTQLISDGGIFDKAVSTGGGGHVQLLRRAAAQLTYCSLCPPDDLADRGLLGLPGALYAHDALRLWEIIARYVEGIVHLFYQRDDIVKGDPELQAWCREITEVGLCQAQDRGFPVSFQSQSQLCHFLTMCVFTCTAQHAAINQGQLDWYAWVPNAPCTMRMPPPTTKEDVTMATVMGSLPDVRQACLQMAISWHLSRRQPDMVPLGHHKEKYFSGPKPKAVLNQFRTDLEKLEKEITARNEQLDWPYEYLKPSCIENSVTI
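Hydroperoxide product was detected by ferrous iron/xylenol orange as the 573 to 405 nm absorbance ratio. Arachidonic acid at 40 uM (final) was turned over for 30 min at room temperature by 150 nM human 12hLO, pH 7.0 Hepes buffer, after 15 min compound preincubation.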
HT1080NT lethal: kills 2HG-producing HT-1080-NT fibrosarcoma cells. Potency, µM (series often up to 46.1 µM), for the others: at the highest dose activity, negative = less viability, usual class: cytotoxic. HT-1080-NT fibrosarcoma viability, CellTiter-Glo ATP luminescence, 48 h. 360,000 tested, 1.6% active;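 note: NT is the 2HG producing partner of a matched IDH1 knockdown line; potency is the fitted concentration of half-maximal effect; 0% = DMSO-treated cells and -100% = media-only wells without cells; nearly all actives have a fitted effect of over 55% in size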
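Viability of the 2HG-overproducing fibrosarcoma line after 48 hours of compound exposure at 37 degrees C was determined by luminescence with CellTiter-Glo, and concentration-effect curves were then fitted and categorized.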
Active calls of the source: *; ? = inconclusive; . = not tested or not shown; ! = repeats disagree; [ ] = another dose, or the depositor's remark. Unless noted, calls come from the whole dose curve; as a rule, active = well fitted curve in the direction sought with a large enough effect; inconclusive = small, poorly fitted or top-dose-only effect, or another doubt; inactive = no such curve, though single readings can be large; an effect the other way counts as inactive or inconclusive. Unless noted, % is set by controls: 0 for no effect and ±100 for the full control effect.

SMILES	TDP1 cell CPT	HT1080 IDH1KD tx	TDP1 cell noCPT	IL1B secr inh	12-LOX inh	HT1080NT lethal
O=C(CN1C(=O)NC2(CCc3ccccc32)C1=O)c1ccc(Br)cc1 (stereo not drawn)	?	0%	-26%	-59*	-19%	-2%
Cc1nnsc1C(=O)Nc1ccc(S(=O)(=O)N2CCC(C)CC2)cc1	?	-9%	10µM*	-55*	1%	-15%
Cc1ccc(-c2cn3c(n2)CO[C@@H](CNCc2ccc(Cl)cc2)C3)cc1	.	.	.	.	13µM*	.
O=C(CCCOC(=O)c1ccc([N+](=O)[O-])cc1)c1ccc(F)cc1	.	.	.	.	-4%	.
O=C(CCS(=O)(=O)c1nc(-c2cccs2)cc(C(F)(F)F)n1)Nc1ccc(Br)cc1	5.2µM*	.	3.7µM*	.	1%	.
CCCCCn1nc(C(=O)Nc2cccc(Br)c2)c2ccccc2c1=O	.	.	.	.	-4%	.
c1ccc(OCCN2CCN(C(c3ccccc3)c3ccccc3)CC2)cc1	?	-14%	15µM*	-22	?	-13%
Cc1ccc2nc(Nc3ccc(C)c(F)c3)c3nncn3c2c1	18µM*	.	15µM*	.	0%	.
Cc1ccc2nc3c(cc(S(=O)(=O)c4ccccc4)c(=N)n3Cc3ccco3)c(=O)n2c1	-29%	8%	?	-52*	-24%	18%
CCOC(=O)C1=CCN(S(=O)(=O)c2ccc(Br)cc2)C1c1cccc(C)c1 (stereo not drawn)	?	?	26µM*	6	1%	?
CC(=O)Nc1nc(-c2ccccc2)nc(-c2ccccc2OC(C)=O)n1	?	?	18µM*	-50*	3%[57.4 µM]	?
Cc1ccccc1Cn1cc(-c2ccncc2)cc1C(=O)N(C)Cc1ccco1	.	.	.	.	23%	.
O=C(c1cccs1)N1CCN(Cc2cn[nH]c2-c2ccc(F)cc2F)CC1	-18%	-4%	2%	-51*	25%	-1%
O=C(c1ccc(NS(=O)(=O)c2ccccc2)cc1)N1CCOCC1	6%	0%	10µM*	-20	-9%	-2%
Cc1ccc2c(c1)C(=O)[C@@]1(O)CCN(c3ccccc3)C1=N2	8.4µM*	.	?	.	0%	.
COC(=O)c1c(NC(=O)c2ccc(N(C)S(=O)(=O)c3ccc(C)cc3)cc2)sc2c1CCCC2	-16%	17%	?	3	0%	1%
Cc1c(Cl)cccc1NC(=O)N1Cc2cccn2-c2ccccc21	.	.	.	.	-38%	.
COc1ccc(CCNC(=O)c2noc(-c3ccc(F)cc3)n2)cc1OC	.	.	.	.	4%	.
Cc1ccccc1CNC[C@H]1Cn2ccnc2CO1	.	.	.	.	56%[176 µM]	.
CCc1ccc2c(c1)c(=O)c(S(=O)(=O)c1ccc(F)cc1)cn2CC(=O)Nc1ccc(C)cc1C	?	.	6.5µM*	.	-23%	.
Cc1ccc(-c2nnc(Nc3ccc(Br)cc3)c3ccccc23)cc1S(=O)(=O)N1CCN(C)CC1	12µM*	.	18µM*	.	-26%	.
COc1cccc(CN2C[C@@H]3C(=O)N(Cc4ccc5c(c4)OCO5)C(=O)[C@@H]3C2)c1OC	.	.	.	.	49%	.
Cc1cccc(/C=C2/S/C(=N/N=C3\CC4CCC3(C)C4(C)C)NC2=O)c1 (stereo not drawn)	?	-2%[9.24 µM]	21µM*	?	0%	-3%
Clc1ccc(SCCCCN2CCNCC2)cc1	21µM*	?	18µM*	0	?	?
CCCN1CCC(=O)N([C@H](CSc2ccc(OC)cc2)Cc2ccccc2)CC1	?	0%	18µM*	7	-8%	3%
SMILES	TDP1 cell CPT	HT1080 IDH1KD tx	TDP1 cell noCPT	IL1B secr inh	12-LOX inh	HT1080NT lethal
CSc1ccc(NC(=O)C2CCN(C(=O)c3ncn4c3COC(c3ccc(F)cc3)C4)CC2)cc1 (stereo not drawn)	.	.	.	.	20%	.
Cc1ccc(NC(=S)NCCc2ccc(F)cc2)cc1C	.	.	.	.	-3%	.
CC(C)C(CNC(=O)c1n[nH]c(=O)c2ccccc12)N(C)C (stereo not drawn)	.	.	.	.	-2%	.
O=C(c1ccccc1Sc1ccc([N+](=O)[O-])cc1Cl)N1CCOCC1	?	-11%	?	-72*	-25%	-3%
CCOC(=O)[C@]12Cc3c(cc(OC)c(OC)c3OC)[C@H]1N(C1CCCCC1)C(=O)c1cc(OC)ccc12	9.2µM*	12µM*	9.2µM*	-118*	?	12µM*
Nc1ccc2cc(S(=O)(=O)O)cc(S(=O)(=O)O)c2c1	.	.	.	.	17%	.
c1ccc(CNc2nc(-c3cccs3)nc3ccccc23)cc1	?	18µM*	?	.	0%	?
Cc1cccc(NC(=S)NC(C)(C)CC(C)(C)C)c1	-1%	-17%	18µM*	-23	?	-20%
NC(=O)CC(NC(=O)Cc1cccc2ccccc12)c1ccc(N2CCCCCC2)c([N+](=O)[O-])c1 (stereo not drawn)	-24%	-14%	-12%	-15	-21%	-26%
O=C(Nc1c(C(=O)N2CCN(c3ccccn3)CC2)oc2ccccc12)c1ccc([N+](=O)[O-])cc1	23µM*	13%	?	-18	9%	11%
Cc1ccc(C)c(N2CCN(C(=O)CCc3nc(-c4cccc(Cl)c4)no3)CC2)c1	?	10%	-20%	-3	-29%	5%
FC(F)(F)c1ccc(CN2C[C@@H]3C(c4ccc(C(F)(F)F)cc4)C4(c5cccnc5)CC3(C4)[C@H]2c2ccccc2)cc1 (stereo partly drawn)	15µM*	-16%	15µM*	47	-16%	-1%
COc1ccc(NS(=O)(=O)c2ccc(C)c(NC(=O)c3ccc(C)c(S(=O)(=O)N4CCOCC4)c3)c2)cc1	?	-6%	15µM*	-7	-6%	-12%
COc1ccc(NC(=O)N2CCCC(c3nc(-c4ccc(OC)cc4)no3)C2)cc1 (stereo not drawn)	?	-24%	?	-54*	-5%	-3%
C=CCNC(=O)c1coc(COc2ccc3c(c2)C(c2cccc(C)c2)N(C(=O)C2CC2)CC3)n1 (stereo not drawn)	.	.	.	.	2%	.
COc1ccc(CCNc2ccc(C(CC(N)=O)NC(=O)c3cc(OC)ccc3OC)cc2[N+](=O)[O-])cc1 (stereo not drawn)	26µM*	-1%	?	-19	2%	-2%
COc1ccccc1N1CCN(C(=O)c2cnn(C(C)(C)C)c2C2CCN(C(=O)OC(C)(C)C)CC2)CC1	16µM*	.	-85%	.	3%	.
CC1CCCN(S(=O)(=O)c2ccc(-c3nc(C#N)c(NCc4ccco4)o3)cc2)C1 (stereo not drawn)	.	.	.	.	7%	.
Cn1c(C(=O)NCCNS(=O)(=O)c2cccs2)cc2ccccc21	.	.	.	.	-48%	.
